Laboratory results as given in the antibiotic and cytotoxicity screens of Wong et al. (2023).
Hit rate of the full screen: of about 39,000 compounds, about 3,300 (8.5%) were called active. The sample as a whole holds a higher share of actives than the screen did.

tested on: HepG2; experiment: cytotoxicity call (relative viability < 0.9); conditions: 10 µM

Compound	cytotoxicity call
COc1ccc(CN(C)C[C@@H]2OCCCC[C@@H](C)Oc3ccc(NC(=O)Nc4ccc(OC)cc4)cc3C(=O)N([C@@H](C)CO)C[C@@H]2C)cc1	active
Nc1c2ccccc2nc2ccccc12	active
CN1C(=O)c2cc(NC(=O)c3cccs3)ccc2OC[C@H]2O[C@@H](CC(=O)NCCN3CCCCC3)CC[C@@H]21	inactive
CCNC(=O)C[C@@H]1CC[C@H](NC(=O)C2CCOCC2)[C@H](CO)O1	inactive
Cc1ccc(S(=O)(=O)Nc2ccc3c(c2)C(=O)N([C@H](C)CO)C[C@H](C)[C@H](CN(C)Cc2ccc4c(c2)OCO4)OCCCC[C@H](C)O3)cc1	active
C[C@H]1CCCCO[C@@H](CN(C)C(=O)Nc2ccc(F)cc2)[C@@H](C)CN([C@@H](C)CO)C(=O)c2cc(NC(=O)Nc3ccccc3)ccc2O1	inactive
COc1ccc(S(=O)(=O)Nc2ccc3c(c2)CC(=O)N([C@@H](C)CO)C[C@@H](C)[C@@H](CN(C)Cc2ccc(-c4ccccc4)cc2)O3)cc1	inactive
Cc1ccc(S(=O)(=O)N(C)C[C@@H]2Oc3ccc(NC(=O)NC(C)C)cc3CC(=O)N([C@@H](C)CO)C[C@H]2C)cc1	inactive
C[C@H](CO)N1C[C@H](C)[C@H](CN(C)S(=O)(=O)c2ccc(Cl)cc2)Oc2ccc(NC(=O)c3ccncc3)cc2CC1=O	inactive
C[C@@H]1CN([C@H](C)CO)C(=O)c2cccc(NC(=O)Nc3ccc4c(c3)OCO4)c2O[C@@H]1CN(C)Cc1ccc(-c2ccccc2)cc1	inactive
Cn1c(=O)c2c(nc(N(CCO)CCO)n2Cc2ccc(F)cc2)n(C)c1=O	inactive
C[C@@H]1CCCCO[C@@H](CN(C)C(=O)CCC(F)(F)F)[C@@H](C)CN([C@@H](C)CO)C(=O)c2cc(NC(=O)Nc3ccc4c(c3)OCO4)ccc2O1	inactive
O=C(N[C@@H](c1ccccc1)c1ccc2ccccc2n1)C1CCN(CCOc2ccc(Cl)cc2Cl)CC1	inactive
CC(=O)O[C@H]1CC(C)(C)C[C@H]2[C@]13CO[C@@]21CC[C@H]2[C@@]4(C)CC[C@H](O[C@@H]5OC[C@H](O[C@@H]6O[C@H](CO)[C@@H](O)[C@H](O)[C@H]6O[C@@H]6OC[C@@H](O[C@@H]7O[C@H](CO)[C@@H](O)[C@H](O)[C@H]7O)[C@H](O)[C@H]6O)[C@H](O)[C@H]5O[C@@H]5O[C@H](CO)[C@@H](O)[C@H](O)[C@H]5O)[C@@](C)(CO)[C@@H]4CC[C@@]2(C)[C@]1(C)C[C@H]3O	active
O=C(c1ccc(Cl)cc1)n1c2ccccc2c2ccccc21	active
COc1ccccc1-c1cccc(-c2nc(C(=O)Nc3nccs3)cc3c2[C@@H](CCO)N(C(=O)CC2CC2)C3)c1	active
C[C@@H]1CN([C@@H](C)CO)C(=O)c2cccc(NC(=O)C3CCCCC3)c2O[C@H]1CN(C)Cc1ccc(-c2ccccc2)cc1	inactive
O=C(C[C@H]1CC[C@@H]2[C@H](COC[C@H](O)CN2C(=O)c2ccc3c(c2)OCO3)O1)NCCN1CCCCC1	inactive
C[C@@H]1CCCCO[C@@H](CN(C)C(=O)C2CCCCC2)[C@@H](C)CN([C@@H](C)CO)C(=O)c2cc(NS(=O)(=O)c3ccc(Cl)cc3)ccc2O1	inactive
C[C@@H]1CN([C@H](C)CO)C(=O)c2cc(NC(=O)c3ccccc3)ccc2O[C@@H](C)CCCCO[C@@H]1CN(C)Cc1ccncc1	inactive
CN(C)CCC(c1ccccc1)c1ccccn1.O=C(O)C=CC(=O)O (configuration not stated)	inactive

Compound	cytotoxicity call
C[C@H](CO)N1C[C@H](C)[C@H](CN(C)CC2CC2)Oc2cc(C#Cc3ccccc3F)ccc2S1(=O)=O	active
C[C@@H]1CN([C@H](C)CO)C(=O)c2cccc(NS(C)(=O)=O)c2O[C@@H]1CN(C)S(=O)(=O)c1ccccc1	inactive
CCNC(=O)N1CCCC[C@@H]1CO	inactive
CC(C)(C)NC(=O)N1CCC(CN)CC1	inactive
COc1ccc(S(=O)(=O)Nc2ccc3c(c2)CC(=O)N([C@@H](C)CO)C[C@@H](C)[C@H](CN(C)Cc2ccc(Cl)c(Cl)c2)O3)cc1	inactive
CO[C@@H]1CN(C)C(=O)c2cc(NC(=O)c3ccc(F)cc3)ccc2OC[C@H](C)N(C(=O)CN(C)C)C[C@@H]1C	inactive
C[C@@H]1CN([C@H](C)CO)C(=O)c2cccc(NC(=O)Nc3ccc4c(c3)OCO4)c2O[C@@H]1CN(C)Cc1ccc(Oc2ccccc2)cc1	inactive
C[C@@H]1CCCCO[C@H](CN(C)Cc2ccc(C(F)(F)F)cc2)[C@@H](C)CN([C@H](C)CO)C(=O)c2cc(NS(=O)(=O)c3ccccc3)ccc2O1	inactive
O=C(N[C@@H](c1ccc(-c2ccccc2)cc1)c1cnccn1)C1CCN(Cc2ccc(Oc3ccccc3)cc2)CC1	active
C[C@H]1CN([C@@H](C)CO)C(=O)c2cccc(NS(=O)(=O)c3ccc(F)cc3)c2O[C@@H]1CN(C)Cc1ccncc1	inactive
C[C@@H]1CN(CCO[Si](C)(C)C(C)(C)C)C(=O)c2cc(NC(=O)Nc3ccccc3)ccc2O[C@@H](C)CCCCO[C@H]1CN(C)S(=O)(=O)c1ccc(F)cc1	inactive
C[C@@H]1CN([C@H](C)CO)C(=O)c2cc(NC(=O)CCC(F)(F)F)ccc2O[C@@H]1CN(C)Cc1ccc(-c2ccccc2)cc1	inactive
C[C@H]1CN([C@@H](C)CO)C(=O)c2ccccc2-c2ccccc2CO[C@H]1CN(C)C(=O)Nc1ccc(-c2ccccc2)cc1	inactive
CCOc1ccc(-n2c([C@@H](C)N(Cc3cccnc3)C(=O)Cc3ccc(F)c(C(F)(F)F)c3)nc3ncccc3c2=O)cc1	inactive
CCCNC(=O)N1C[C@@H](O)COC[C@H]2O[C@@H](CC(=O)N3CCOCC3)CC[C@@H]21	inactive
COC(=O)[C@H](Cc1ccccc1)NC(=O)[C@@H](N)CC(=O)O	inactive
O=C(NCCCN1CCOCC1)[C@@H]1[C@@H](CO)[C@@H]2Cn3c(ccc(C4=CCCCC4)c3=O)[C@H]1N2	inactive
O=[N+]([O-])c1ccc(O)c2ncccc12	active
C[C@H]1CN([C@@H](C)CO)C(=O)c2cc(NC(=O)Cn3cnnn3)ccc2O[C@@H]1CN(C)S(=O)(=O)c1ccccc1	inactive
C[C@H]1CN([C@@H](C)CO)C(=O)Cc2cc(NC(=O)Cn3cnnn3)ccc2O[C@H]1CN(C)Cc1ccc(C(=O)Nc2ccccc2N)cc1	inactive
C[C@H](CO)N1C[C@H](C)[C@H](CN(C)C(=O)Nc2ccccc2)Oc2ccc(NC(=O)Nc3ccc(C(F)(F)F)cc3)cc2C1=O	active

Compound	cytotoxicity call
C[C@@H]1CN([C@H](C)CO)C(=O)c2cc(C#Cc3ccccc3)cnc2O[C@H]1CN(C)C(=O)CCN1CCCCC1	inactive
O=C(C[C@H]1CC[C@H]2[C@@H](COC[C@H](O)CN2C(=O)c2ccncc2)O1)NC1CCC1	inactive
NC(=CS(=O)(=O)Cc1ccc(F)cc1)NO	active
N[C@@H](Cc1ccc(O)c(O)c1)C(=O)O	inactive
Cc1ccnc(-n2c(C)ccc2C)c1	inactive
CN(C)CCCNC(=O)C[C@@H]1CC[C@H]2[C@H](COc3ccc(NC(=O)c4cccc(F)c4)cc3C(=O)N2C)O1	inactive
Cl.Cl.NCCNCCNCCN	inactive
COc1c2ccoc2cc2oc(C)cc(=O)c12	inactive
COc1ccc(CN(C)C[C@H]2OCCCC[C@H](C)Oc3ccc(NC(=O)Nc4ccc(OC)cc4)cc3C(=O)N([C@@H](C)CO)C[C@H]2C)cc1	active
O=C(O)[C@@H]1CCCC[C@@H]1C(=O)N1CCc2ccccc2[C@H]1CN1C(=O)c2ccccc2C1=O.O=C(O)[C@H]1CCCC[C@@H]1C(=O)N1CCc2ccccc2[C@H]1CN1C(=O)c2ccccc2C1=O	inactive
COc1ccc(S(=O)(=O)Nc2ccc3c(c2)C(=O)N([C@H](C)CO)C[C@H](C)[C@@H](CN(C)Cc2ccc(C(F)(F)F)cc2)OCCCC[C@@H](C)O3)cc1	inactive
O=C(NC1CCN(CCCCC2(C(=O)NCC(F)(F)F)c3ccccc3-c3ccccc32)CC1)c1ccccc1-c1ccc(C(F)(F)F)cc1	active
CC(=O)Nc1ccc(C(=O)NN)cc1	inactive
Cc1ccc(N2CCC[C@]3(CCNC3=O)C2)nn1	inactive
Cc1noc(C)c1S(=O)(=O)N(C)C[C@@H]1OCc2cnnn2CCCC(=O)N([C@@H](C)CO)C[C@H]1C	inactive
C[C@H](CO)N1C[C@H](C)[C@@H](CN(C)Cc2ccc(-c3ccccc3)cc2)Oc2ccc(NC(=O)CCCCCC(=O)Nc3ccccc3N)cc2CC1=O	inactive
C[C@H](CO)N1C[C@H](C)[C@@H](CN(C)C(=O)Nc2ccccc2C(F)(F)F)OCc2ccccc2-c2ccccc2C1=O	inactive
O=C(Nc1ccc(C(F)(F)F)cc1)Nc1ccc2c(c1)[C@@H]1C[C@H](CC(=O)N3CCc4ccccc4C3)O[C@@H](CO)[C@@H]1O2	inactive
COc1ccc(S(=O)(=O)N(C)C[C@H]2Oc3ccc(NS(=O)(=O)c4ccccc4)cc3C(=O)N([C@H](C)CO)C[C@@H]2C)cc1	inactive
C[C@H](CO)N1C[C@H](C)[C@@H](CN(C)C(=O)NC2CCCCC2)OCCCC[C@H](C)Oc2ccc(NC(=O)Nc3ccc(F)cc3)cc2C1=O	inactive
